# Measured values taken from ChEMBL document CHEMBL1961873, “Compounds: GSK PKIS; Assays: Nanosyn kinase panel” (2012).
# Target: Platelet-derived growth factor receptor beta (Homo sapiens) (UniProt P09619);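 further: each value is a mean percent inhibition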
# Details: at 1 µM
# Platelet-derived growth factor receptor beta (Homo sapiens), sequence (P09619 whole entry): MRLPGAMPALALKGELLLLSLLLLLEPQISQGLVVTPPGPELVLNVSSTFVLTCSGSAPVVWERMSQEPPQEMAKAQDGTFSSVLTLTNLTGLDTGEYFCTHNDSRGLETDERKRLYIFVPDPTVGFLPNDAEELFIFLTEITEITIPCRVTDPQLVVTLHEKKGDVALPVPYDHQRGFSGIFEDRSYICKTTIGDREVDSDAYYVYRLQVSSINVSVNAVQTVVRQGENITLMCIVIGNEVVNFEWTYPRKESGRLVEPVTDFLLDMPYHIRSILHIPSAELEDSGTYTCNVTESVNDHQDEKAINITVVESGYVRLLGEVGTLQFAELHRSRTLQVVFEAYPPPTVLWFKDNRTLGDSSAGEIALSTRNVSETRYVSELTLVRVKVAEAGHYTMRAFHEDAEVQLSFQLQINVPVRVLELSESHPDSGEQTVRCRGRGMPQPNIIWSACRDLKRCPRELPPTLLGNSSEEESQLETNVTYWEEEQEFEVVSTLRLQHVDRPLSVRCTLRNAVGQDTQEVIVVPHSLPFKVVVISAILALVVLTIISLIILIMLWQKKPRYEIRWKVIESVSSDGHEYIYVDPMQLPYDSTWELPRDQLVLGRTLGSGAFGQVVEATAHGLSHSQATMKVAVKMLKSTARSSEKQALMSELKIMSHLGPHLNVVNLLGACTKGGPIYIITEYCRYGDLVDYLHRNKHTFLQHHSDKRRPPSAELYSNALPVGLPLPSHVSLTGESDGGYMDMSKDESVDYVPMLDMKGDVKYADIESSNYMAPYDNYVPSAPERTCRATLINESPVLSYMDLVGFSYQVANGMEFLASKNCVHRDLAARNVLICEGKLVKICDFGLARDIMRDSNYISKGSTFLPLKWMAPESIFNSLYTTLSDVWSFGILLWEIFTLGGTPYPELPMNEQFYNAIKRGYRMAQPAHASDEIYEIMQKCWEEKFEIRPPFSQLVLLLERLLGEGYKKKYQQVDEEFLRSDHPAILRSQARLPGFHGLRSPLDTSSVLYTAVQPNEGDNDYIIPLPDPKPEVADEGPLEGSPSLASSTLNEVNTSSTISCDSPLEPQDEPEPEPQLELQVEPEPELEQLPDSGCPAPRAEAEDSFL
row,SMILES,inhibition
1,Nc1ncnc2occ(-c3ccc(NC(=O)Nc4cc(C(F)(F)F)cc(C(F)(F)F)c4)cc3)c12,81.5%
2,CCn1c(-c2nonc2N)nc2c(N3CCCC3)nccc21,8.55%
3,CCn1c(-c2nonc2N)nc2cnc(Oc3cccc(NC(=O)c4ccc(OCCN5CCOCC5)cc4)c3)cc21,9.39%
4,COc1ccccc1Nc1ncc(-c2ccccc2)o1,47.7%
5,Cc1cccc(-c2n[nH]cc2-c2ccc3ncccc3n2)n1,26.5%
6,CC1=C(C(=O)Nc2ccc3[nH]ncc3c2)C(c2ccc(F)cc2)NC(=O)N1 (stereo not drawn),6.86%
7,CCCN1CCC=C(c2ccc(Nc3nc(Nc4ccccc4C(N)=O)c4cc[nH]c4n3)c(C)c2)C1,37.2%
8,CS(=O)(=O)Nc1ccc(N/C=C2\C(=O)Nc3ccccc32)cc1,38%
9,CCN1CCC(CC(=O)Nc2n[nH]c3nc(-c4cccs4)c(Br)cc23)CC1,14.4%
10,CS(=O)(=O)CCNCc1ccc(-c2ccc3ncnc(Nc4ccc(OCc5cccc(F)c5)c(C(F)(F)F)c4)c3c2)o1,1.85%
11,COc1ccc(-c2nn3ncccc3c2-c2ccnc(Nc3ccc(Cl)c(C(F)(F)F)c3)n2)cc1,5.76%
12,c1cnn2ncc(-c3ccnc(Nc4ccc5c(c4)OCCO5)n3)c2c1,67.3%
13,CCn1c(-c2nonc2N)nc2cncc(C(=O)N3CC[C@H](N)C3)c21,10.7%
14,NCc1ccc(-c2nc(-c3ccc(Cl)c(O)c3)c(-c3ccncc3)[nH]2)cc1,31%
15,COc1cc2ncn(-c3cc(OCc4ccccc4C(F)(F)F)c(C(N)=O)s3)c2cc1OC,83.5%
16,COc1ccc(-c2ccncc2)cc1C(N)=O,11.4%
17,Cc1cc(O)cc(C)c1/C=C/c1cncc(-c2nn[nH]n2)c1,49.5%

row,SMILES,inhibition
1,Nc1nc(-c2ccc3c(c2)C(=Cc2cc(Br)c(O)c(Br)c2)C(=O)N3)cs1,7.52%
2,COc1cccc(-n2ncc3c(N/N=C/c4cccc(F)c4)ncnc32)c1,51.1%
3,COC(=O)Nc1nc2cc(Oc3ccc(NC(=O)Nc4cccc(C(=O)O)c4)cc3)ccc2[nH]1,16.2%
4,Cc1nn(C)c2cc(N(C)c3ccnc(Nc4cccc(S(N)(=O)=O)c4)n3)ccc12,61.6%
5,COc1cc2ncn(-c3cc(OCc4ccccc4Cl)c(C(N)=O)s3)c2cc1OC,86.5%
6,CC(=O)Nc1cccc(C#Cc2cncnc2Nc2ccc(OCc3cccc(F)c3)c(Cl)c2)n1,9.6%
7,COc1ccc(COc2ccc(Cc3cnc(N)nc3N)cc2OC)cc1,10%
8,Nc1nc(-c2ccccn2)c(-c2ccc3ncccc3n2)s1,7.71%
9,CC1=C(C(=O)Nc2ccc3[nH]ncc3c2)C(c2ccc3ccccc3c2)CC(=O)N1 (stereo not drawn),13.7%
10,Cn1cc(C=C2C(=O)Nc3cccnc32)c2ccccc21,42%
11,COc1ccc(-c2coc3ncnc(N)c23)cc1,12.1%
12,CS(=O)(=O)CCNCc1nc(-c2ccc3ncnc(Nc4ccc(F)c(Cl)c4)c3c2)cs1,9.07%
13,O=C1Nc2ccc(C(=O)c3ccco3)cc2C1=Cc1cc(Cl)c(O)c(Cl)c1,18.5%
14,COc1cc2ncn(-c3cc(O[C@H](C)c4ccccc4Cl)c(C(N)=O)s3)c2cc1OC,95.3%
15,CS(=O)(=O)CCN(CC#N)Cc1ccc(-c2ccc3ncnc(Nc4ccc(OCc5cccc(F)c5)c(Cl)c4)c3c2)o1,6.45%
16,CC(C)=Cc1cccc2c1/C(=N/Nc1ccc(S(N)(=O)=O)cc1)C(=O)N2,62.6%
17,CCn1c(-c2nonc2N)nc2c(C#CC(C)(C)O)nc(OC[C@@H](N)c3ccccc3)cc21,50.8%

# Target: Tyrosine-protein kinase FRK (Homo sapiens) (UniProt P42685);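 further: values are mean inhibition of PTK5 (FRK) kinase activity from the GSK PKIS screening set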
# Sequence (P42685 whole entry): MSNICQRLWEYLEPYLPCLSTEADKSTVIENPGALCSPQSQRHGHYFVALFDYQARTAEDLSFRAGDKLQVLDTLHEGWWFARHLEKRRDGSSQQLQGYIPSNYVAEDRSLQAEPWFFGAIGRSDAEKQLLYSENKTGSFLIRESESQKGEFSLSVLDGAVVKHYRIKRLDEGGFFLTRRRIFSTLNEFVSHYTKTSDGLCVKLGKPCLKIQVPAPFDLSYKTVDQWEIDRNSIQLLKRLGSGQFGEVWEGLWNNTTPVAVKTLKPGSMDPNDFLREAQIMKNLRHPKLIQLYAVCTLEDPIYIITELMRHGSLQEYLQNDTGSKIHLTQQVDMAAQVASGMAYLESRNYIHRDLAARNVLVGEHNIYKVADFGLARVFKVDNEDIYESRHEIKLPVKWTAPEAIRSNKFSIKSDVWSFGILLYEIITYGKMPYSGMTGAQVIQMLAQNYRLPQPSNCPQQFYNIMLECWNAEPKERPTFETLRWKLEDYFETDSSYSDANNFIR
# Details: at 0.1 µM
row,SMILES,inhibition
1,Nc1ncnc2occ(-c3ccc(NC(=O)Nc4cc(C(F)(F)F)cc(C(F)(F)F)c4)cc3)c12,1.36%
2,CCn1c(-c2nonc2N)nc2c(N3CCCC3)nccc21,-0.17%
3,CCn1c(-c2nonc2N)nc2cnc(Oc3cccc(NC(=O)c4ccc(OCCN5CCOCC5)cc4)c3)cc21,2.25%
4,COc1ccccc1Nc1ncc(-c2ccccc2)o1,3.68%
5,Cc1cccc(-c2n[nH]cc2-c2ccc3ncccc3n2)n1,1.55%
6,CC1=C(C(=O)Nc2ccc3[nH]ncc3c2)C(c2ccc(F)cc2)NC(=O)N1 (stereo not drawn),1.9%
7,CCCN1CCC=C(c2ccc(Nc3nc(Nc4ccccc4C(N)=O)c4cc[nH]c4n3)c(C)c2)C1,1.94%
8,CS(=O)(=O)Nc1ccc(N/C=C2\C(=O)Nc3ccccc32)cc1,-0.66%
9,CCN1CCC(CC(=O)Nc2n[nH]c3nc(-c4cccs4)c(Br)cc23)CC1,-1.17%
10,CS(=O)(=O)CCNCc1ccc(-c2ccc3ncnc(Nc4ccc(OCc5cccc(F)c5)c(C(F)(F)F)c4)c3c2)o1,2.17%
11,COc1ccc(-c2nn3ncccc3c2-c2ccnc(Nc3ccc(Cl)c(C(F)(F)F)c3)n2)cc1,1.65%
12,c1cnn2ncc(-c3ccnc(Nc4ccc5c(c4)OCCO5)n3)c2c1,1.69%
13,CCn1c(-c2nonc2N)nc2cncc(C(=O)N3CC[C@H](N)C3)c21,3.16%
14,NCc1ccc(-c2nc(-c3ccc(Cl)c(O)c3)c(-c3ccncc3)[nH]2)cc1,5.22%
15,COc1cc2ncn(-c3cc(OCc4ccccc4C(F)(F)F)c(C(N)=O)s3)c2cc1OC,3.08%
16,COc1ccc(-c2ccncc2)cc1C(N)=O,4.92%
17,Cc1cc(O)cc(C)c1/C=C/c1cncc(-c2nn[nH]n2)c1,6.95%

row,SMILES,inhibition
1,Nc1nc(-c2ccc3c(c2)C(=Cc2cc(Br)c(O)c(Br)c2)C(=O)N3)cs1,0.6%
2,COc1cccc(-n2ncc3c(N/N=C/c4cccc(F)c4)ncnc32)c1,1.84%
3,COC(=O)Nc1nc2cc(Oc3ccc(NC(=O)Nc4cccc(C(=O)O)c4)cc3)ccc2[nH]1,0.4%
4,Cc1nn(C)c2cc(N(C)c3ccnc(Nc4cccc(S(N)(=O)=O)c4)n3)ccc12,3.71%
5,COc1cc2ncn(-c3cc(OCc4ccccc4Cl)c(C(N)=O)s3)c2cc1OC,2.63%
6,CC(=O)Nc1cccc(C#Cc2cncnc2Nc2ccc(OCc3cccc(F)c3)c(Cl)c2)n1,0.61%
7,COc1ccc(COc2ccc(Cc3cnc(N)nc3N)cc2OC)cc1,-0.22%
8,Nc1nc(-c2ccccn2)c(-c2ccc3ncccc3n2)s1,2.13%
9,CC1=C(C(=O)Nc2ccc3[nH]ncc3c2)C(c2ccc3ccccc3c2)CC(=O)N1 (stereo not drawn),2.73%
10,Cn1cc(C=C2C(=O)Nc3cccnc32)c2ccccc21,0.71%
11,COc1ccc(-c2coc3ncnc(N)c23)cc1,1.9%
12,CS(=O)(=O)CCNCc1nc(-c2ccc3ncnc(Nc4ccc(F)c(Cl)c4)c3c2)cs1,-0.58%
13,O=C1Nc2ccc(C(=O)c3ccco3)cc2C1=Cc1cc(Cl)c(O)c(Cl)c1,1.7%
14,COc1cc2ncn(-c3cc(O[C@H](C)c4ccccc4Cl)c(C(N)=O)s3)c2cc1OC,2.17%
15,CS(=O)(=O)CCN(CC#N)Cc1ccc(-c2ccc3ncnc(Nc4ccc(OCc5cccc(F)c5)c(Cl)c4)c3c2)o1,1.47%
16,CC(C)=Cc1cccc2c1/C(=N/Nc1ccc(S(N)(=O)=O)cc1)C(=O)N2,1.44%
17,CCn1c(-c2nonc2N)nc2c(C#CC(C)(C)O)nc(OC[C@@H](N)c3ccccc3)cc21,1.13%
